HepG2 tox: counter-screen for TGF-b inhibitors: cytotoxicity in HepG2 cells; HepG2 CAGA-GFP viability, ATP luminescence, 18 h; Potency, µM (highest dose often 46.1 µM), hits mostly cytotoxic; actives 0.76% (n = 410,000)
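HepG2 CAGA-GFP cells (1000/well, DMEM with 1% FBS) received compound, then TGF-beta at 500 pg/mL final, and were incubated 18 hours at 37 degrees C. Viability was read by CellTiter-Glo luminescence. Media-only wells were set as complete cell-killing and DMSO as no toxicity.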
TDP1 inh: inhibitors of human tyrosyl-DNA phosphodiesterase TDP1; recombinant TDP1, AlphaScreen DNA substrate cleavage; Potency, µM (titrated, usually from 130 µM), hits mostly inhibitors; actives 0.28% (n = 350,000); also: nearly all actives have a fitted effect of over 40% in size
Target sequence (Q9NUW8 whole entry, looked up): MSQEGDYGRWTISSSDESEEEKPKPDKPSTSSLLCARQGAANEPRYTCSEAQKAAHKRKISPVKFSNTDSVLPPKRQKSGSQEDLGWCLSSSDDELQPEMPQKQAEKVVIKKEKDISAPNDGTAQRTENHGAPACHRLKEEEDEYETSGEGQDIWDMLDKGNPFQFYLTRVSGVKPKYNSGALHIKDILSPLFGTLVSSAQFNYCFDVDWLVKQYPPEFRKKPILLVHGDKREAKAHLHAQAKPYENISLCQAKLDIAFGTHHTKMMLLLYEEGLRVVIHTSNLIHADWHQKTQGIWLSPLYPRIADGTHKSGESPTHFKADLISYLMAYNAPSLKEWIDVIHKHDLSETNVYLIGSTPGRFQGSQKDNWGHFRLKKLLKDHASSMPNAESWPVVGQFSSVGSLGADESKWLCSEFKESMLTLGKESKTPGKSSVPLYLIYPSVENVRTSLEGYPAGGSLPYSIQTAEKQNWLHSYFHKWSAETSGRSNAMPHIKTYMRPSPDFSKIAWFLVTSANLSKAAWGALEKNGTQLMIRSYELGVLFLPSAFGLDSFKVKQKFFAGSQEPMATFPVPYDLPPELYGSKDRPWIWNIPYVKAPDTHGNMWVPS
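Compounds were preincubated with Tdp1 (1 nM final) for 15 min at room temperature before substrate (15 nM final) started a 5 min reaction; beads (10 ug/ml final) were then added for 10 min before AlphaScreen detection.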
TGFb SMAD3 inh: TGF-b pathway inhibition; HepG2 CAGA-GFP TGF-b/SMAD3 reporter, GFP fluorescence, 18 h; TGF-beta stimulated, 500 pg/mL final; Potency, µM (doses to about 46.1 µM), hits mostly inhibitors; actives 1.2% (n = 410,000); also: nearly all actives have a fitted effect of over 65% in size
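Per well, imaged GFP fluorescence of HEPG2 CAGA-GFP cells gives the signal; cells get compound, then TGF-beta (500 pg/mL final), 18 h at 37 degrees C; %Activity versus -TGF-beta and +DMSO controls.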
DT40 TDP1 no CPT: qHTS for Inhibitors of human tyrosyl-DNA phosphodiesterase 1 (TDP1): qHTS in cells in absence of CPT; DT40 Tdp1-/- hTDP1 cells, no CPT, ATP luminescence, 48 h; Potency, µM (highest dose often 46.2 µM), actives largely listed as inhibitors; actives 15% (n = 420,000); also: nearly all actives have a fitted effect of over 55% in size
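Readout: luminescence from CellTiter-Glo after 30 min in the dark at RT. Cells: DT40 Tdp1-/- with stable hTDP1, 400/well. Exposure: compounds alone, ≥48 hr, 37 °C.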
DT40 TDP1 CPT: growth inhibition of DT40 Tdp1-/-;hTDP1 cells with camptothecin (screen for TDP1 inhibitors); AID 686979; actives 12% (n = 420,000); Potency, µM (highest dose often 46.2 µM), hits mostly inhibitors; chicken DT40 Tdp1-/-;hTDP1 cells + 20 nM CPT, ATP luminescence, 48 h; also: nearly all actives have a fitted effect of over 55% in size
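Chicken DT40 Tdp1-/- cells stably complemented with human TDP1 were seeded at 400 cells/well in medium containing 20 nM camptothecin, exposed to pin-transferred compounds, and grown at 37 °C for at least 48 hr. Viability was read as ATP luminescence.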
IL-1B inflam inh: inhibitors of inflammasome signaling (IL-1 beta secretion); THP-1 LPS/ATP IL-1B secretion, AlphaLISA, 16 h; active compounds read low; activity change, % at 57.5 µM; actives 4.7% (n = 360,000); in the data active = activity change below about -50%; inconclusive = mostly about -30% to -49%
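THP-1 cells pretreated 1 hr with compounds (up to 57.5 uM final), then stimulated with LPS (250 ng/mL final) plus ATP (1.25 mM final); secreted IL-1B measured by AlphaLISA after 16 hr, decreased signal indicating inhibition.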
Numbers stand for hits; 0 = inactive; ? = inconclusive; - = no result given; [ ] = remark or other dose. This is a sample that favours compounds with a hit; in the whole collection about 19% have one here. Unless noted, calls follow the shape of the dose curve; as a rule, active = well fitted curve in the direction sought with a large enough effect; inconclusive = small, poorly fitted or top-dose-only effect, or another doubt; inactive = no such curve, though single readings can be large; an effect the other way counts as inactive or inconclusive.

SMILES	HepG2 tox	TDP1 inh	TGFb SMAD3 inh	DT40 TDP1 no CPT	DT40 TDP1 CPT	IL-1B inflam inh
CCOC(=O)c1ccccc1NC(=O)CSc1ccc(-c2sc(-c3ccccc3)nc2C)nn1	0	0	0	18.4µM	?	-
CCCN(C(=O)c1cc2c(=O)oc3ccccc3c2s1)c1ccccc1C	0	0	0	?	18µM	-
CC(C)[C@@H](CC(=O)N[C@@H]1CCNC[C@H]1C(=O)N[C@H](CC(=O)N[C@@H](CCC(=O)O)CC(=O)O)Cc1c[nH]c2ccccc12)NC(=O)C[C@H](Cc1c[nH]c2ccccc12)NC(=O)[C@@H]1CNCC[C@H]1N	-	0	-	-	-	-
COc1ccc(N2CCN(C(=O)c3cc4c(C)nc5ccccc5c4o3)CC2)cc1	0	0	0	9.2µM	16µM	0
O=C(Nc1ccc(N2CCOCC2)c(Cl)c1)c1c(F)c(F)c(F)c(F)c1F	0	0	0	16µM	23µM	0
CCCCC[C@H](O)/C=C/C=C\C/C=C\CCCCC(=O)O	-	0	-	-	-	-
Cc1ccc(NC(=O)c2ccc(OCC3CCCO3)cc2)cc1 (stereo not drawn)	0	0	0	?	?	0
Cc1ccc(C(=O)Nc2nc(=O)n(C(=O)c3ccccc3C)s2)cc1	0	0	?	13µM	12µM	-65
N#Cc1ccc(OCC(O)CN2CCN(c3ncc(C(F)(F)F)cc3Cl)CC2)cc1 (stereo not drawn)	0	0	?	14.6µM	?	-65.1
CCOc1ccc(NC(=O)CC2Nc3cccc4cccc(c34)NC2=O)cc1 (stereo not drawn)	0	0	?	16µM	?	-
Cc1ccc(C(=O)CC(C(=O)O)P(=O)(c2ccccc2)c2ccccc2)cc1 (stereo not drawn)	0	0	0	0	0	0
CCN(Cc1cnn(C)c1)C(=O)c1ccc2nc(Cc3cccc(Cl)c3)oc2c1	0	0	0	23µM	23µM	0
C#CCN1C=CC(=O)[C@@H](OC(=O)NCCC)[C@H]1c1ccccc1Br	0	-	0	0	0	0
CCC(C)Sc1nc2c(c(=O)[nH]1)C(c1cccs1)C1=C(CCCC1=O)N2 (stereo not drawn)	0	0	?	20.6µM	?	0
CC(=O)Nc1cccc(S(=O)(=O)N2CCN(S(=O)(=O)c3ccc4c(c3)OCCO4)CC2)c1	-	0	-	-	-	-
CCOC(=O)N1CCN(c2ncnc3c2[nH]c2ccc(OC)cc23)CC1	0	0	0	23µM	?	0
COc1ccc(/C=N/NC(=S)Nc2cc(C(F)(F)F)ccc2Cl)cc1	0.631µM	0	0	?	?	0
COc1ccc2oc(=O)c(C(=O)N3CCN(c4ccc(C)cc4)CC3)cc2c1	0	0	?	?	0	-
O=C(COc1cccc2c1CCN(Cc1ccccc1F)C2=O)N1CCOCC1	-	0	-	-	-	-
Oc1c(C(c2cccc(Cl)c2)N2CCOCC2)sc2nc(-c3ccco3)nn12 (stereo not drawn)	0	0	0	0	0	-
Cc1ccc(C)c(C(=O)N2CCC(C3(c4ccccn4)NC(=O)N(CC4CCCO4)C3=O)CC2)c1 (stereo not drawn)	-	-	-	0	0	-
COc1ccccc1-c1ncn(Cc2cccc(-c3ccccc3)c2)c1-c1ccco1	-	-	-	16.4µM	25.9µM	?
Cc1ccc(C(=O)Nc2nc3nc(C)cc(=O)n3[nH]2)cc1	0	0	0	0	0	-
O=C(NCCCN1C(=O)c2ccccc2C1=O)OCc1ccccc1	0	-	0	0	0	0
O=C(C1CCCN(S(=O)(=O)c2cccc3cccnc23)C1)N1CCN(c2ccccc2F)CC1 (stereo not drawn)	0	0	0	15µM	23µM	0
SMILES	HepG2 tox	TDP1 inh	TGFb SMAD3 inh	DT40 TDP1 no CPT	DT40 TDP1 CPT	IL-1B inflam inh
Cc1ccc(S(=O)(=O)N2CCN(c3nc(CN4CCCC4)nc4sc(C)c(C)c34)CC2)cc1	0	0	?	?	?	?
O=C(Nc1ccncc1)C1CCN(S(=O)(=O)c2ccccc2C(F)(F)F)CC1	0	0	0	25.9µM	14.6µM	0
Cc1ccc(S(=O)(=O)N2CCCCC2)cc1C(=O)Nc1ccc(N2CCOCC2)cc1	0	0	0	13µM	?	0
Cn1c(N2CCOCC2)c(/C=N/OC(=O)c2cccnc2Cl)c2ccccc21	0	-	0	?	?	0
CCc1nc2c(OCc3c(C)noc3C)cccn2c1N(C)C(=O)c1ccccc1F	0	-	0	0	0	0
NC(=S)NN=C1CCCCCCCC1	0	-	?	?	2.31µM	0
CC(=O)Oc1cc2c(s1)CCN(C(C(=O)C1CC1)c1ccccc1F)C2 (stereo not drawn)	-	-	-	0	0	-
O=C1CC(N2CCC(O)CC2)C(=O)N1c1ccc(Br)cc1 (stereo not drawn)	0	0	0	?	?	0
O=C(CSc1ccc(-c2ccccn2)nn1)Nc1cccc(F)c1	0	0	?	18µM	?	0
COc1ccc(CC(=O)NC(C)CCc2ccccc2)cc1OC (stereo not drawn)	0	-	0	?	0	0
CCC1CN(Cc2cn[nH]c2-c2ccc(OC)cc2)Cc2cc(OC)ccc2O1 (stereo not drawn)	-	-	-	?	0[9.04 µM]	-
Cc1ccc(CSCc2nnc(SCC(=O)N3CCN(c4ccccc4)CC3)n2C)cc1	0	0	0	16µM	?	?

From PubChem
